High-throughput results (PubChem)
Compounds with a hit are over-represented: about 20% of the library has one in this group of screens.
Shiga inhibitor = blocks Shiga toxin action in Vero cells. Vero cells, Shiga toxin protein synthesis inhibition reporter. inhibition, % at 38.7 µM. AID 2315. hit rate 9.2% among 290,000; in the data active = inhibition mostly above about 28%, no sharp cut-off; inactive = mostly below about 43%; also: 0% is about no effect
CHX counter = counter-screen for Shiga toxin inhibitors: cycloheximide protein synthesis inhibition; cell reporter, cycloheximide protein synthesis inhibition counterscreen; max response, %; hit rate 12% among 300,000; in the data active = max response mostly above about 13%, no sharp cut-off; inactive = mostly below about 14%; also: read at 38.3 µM for the half of the compounds with a filed dose; 0% is about no effect
Pf growth 96h = P. falciparum growth inhibition at 96 hour, primary screen for plastid delayed-death inhibitors. P. falciparum luciferase reporter growth, 96 h. Potency, µM (titrated, usually from 28.7 µM), for the others: top-dose activity change, negative = inhibition, actives largely listed as inhibitors. hit rate 6.9% among 320,000; also: potency is read from the fitted curve at half-maximal effect; % is scaled to controls: 0 for no effect and ±100 for the full control effect
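Infected RBCs, 2% Hct / 0.05% parasitemia final; luciferase-reporter P. falciparum; cpd 96 h, 37 C, 5% CO2; luciferase detection reagent; luminescence.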
HCMV inh = blocks human cytomegalovirus replication; hit rate 4.5% among 410,000; HFF cells, HCMV-luciferase reporter, 72 h; hits give low values; activity change, negative = inhibition, % at 57.5 µM; in the data active = activity change below about -60%; inconclusive = no clear call, values can overlap the other calls; inactive = above about -39%; also: % is scaled to controls: 0 for no effect and ±100 for the full control effect
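Compounds were evaluated in HFFs infected with an HCMV luciferase reporter virus (MOI 1 PFU/cell). Luciferase in lysates collected 72 h post infection served as the replication measure.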
Pf growth 48h = P. falciparum growth inhibition at 48 hours (one generation). P. falciparum luciferase growth in erythrocytes, 48 h. Potency, µM (doses to about 28.7 µM), for the others: top-dose activity change, negative = inhibition, usual class: inhibitors. hit rate 5.9% among 310,000; also: potency is read from the fitted curve at half-maximal effect; % is scaled to controls: 0 for no effect and ±100 for the full control effect
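Here the parasites carry a stable luciferase gene and grow inside erythrocytes in Albumax-based RPMI medium with compound for one erythrocytic cycle. Activity is scored as loss of luminescent signal.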
Starred values were filed as active, the others as inactive; ? = inconclusive; / = no result given; + = active, no number; [ ] = another dose, or the depositor's remark. Unless noted, calls follow the shape of the dose curve; as a rule, active = well fitted inhibition curve with a large enough effect; inconclusive = small, poorly fitted or top-dose-only effect, or another doubt; inactive = no such curve, though single readings can be large or run the other way.

SMILES | Shiga inhibitor | CHX counter | Pf growth 96h | HCMV inh | Pf growth 48h
O=C(COc1cccc(NC(=O)c2cccs2)c1)c1ccc(F)cc1 | + | 12 | ? | ? | -25%
COc1ccc(S(=O)(=O)N(C)c2ccc(C(=O)N3CCCCC3)cc2)cc1 | -14 | -2 | -10% | -17 | 7%
Cc1coc2c1c(C)cc1oc(=O)c(CC(=O)NCc3ccc(Cl)cc3)c(C)c12 | / | / | / | 3 | /
Cc1cc(C)cc(-n2c(O)c(C=Nc3ccc(N4CCOCC4)cc3)c(=O)[nH]c2=S)c1 | -7 | -1 | 25% | 0 | -3%
COc1ccc(-c2noc(CCC(=O)Nc3cccc(C)c3)n2)cc1 | 100* | 27* | ? | 0 | 20%
O=C(CN1C(=O)COc2ccc(S(=O)(=O)N3CCCCC3)cc21)NCc1ccccc1Cl | -4 | 9 | ? | -12 | 7%
COc1ccc(C2=NOC(C(=O)NCc3ccccc3)C2)cc1 (stereo not given) | 34* | 5 | 7.4µM* | 33 | ?
COc1ccc(OC)c2sc(N3CCCCC3)nc12 | 66* | 36* | 39% | 8 | 30%
Cc1ccc(S(=O)(=O)CCC(=O)Nc2ccc(Br)cc2C)cc1 | / | / | / | + | /
CN(C)C(=O)CSc1nc(SCC(=O)N(C)C)n(-c2ccccc2)n1 | -6 | -3 | -29% | 6 | 16%
Cc1occc1-c1nnc(SCC(=O)Nc2ccc(F)cc2)n1C | -6 | 2 | 4% | -37 | ?
COc1ccc(-c2nc(C#N)c(NCc3ccc(F)cc3)o2)cc1OC | 45 | 24* | / | 25 | ?
CCn1ccc(C(=O)Nc2ccsc2C(=O)OC)n1 | 9 | 19 | 19% | -9 | -1%
Cc1ccccc1NC(=O)Nc1cnccn1 | 74 | 9 | 2% | 1 | 18%
CCOC(=O)c1cccc(Nc2nc(C)cc(C)n2)c1 | 13 | 14* | -14% | 47 | 25%
O=C1C(=O)N(c2ccccc2)C(c2ccccc2[N+](=O)[O-])/C1=C(\O)c1ccccc1 (stereo not given) | 24 | 23 | -8% | 101 | 9%
COc1ccc(-c2nn(-c3ccccc3)cc2/C=C/C(=O)N2CCN(c3ccccn3)CC2)cc1 | -1 | -3 | 10µM* | -34 | ?
CCOC(=O)C1=C(Nc2ccccc2)CSC1 | / | / | / | -32 | /
O=C(CSc1nccc2ccccc12)N1CCN(c2ccccn2)CC1 | 22 | 1 | -11% | -26 | /
COc1ccc(OC)c(NC(=O)Cn2cnc3onc(-c4ccc(Cl)cc4)c3c2=O)c1 | / | / | / | -11 | /
CCCCn1c(SCC(=O)Nc2nnc(C(C)C)s2)nc2c1c(=O)n(C)c(=O)n2C | -5 | -3 | 172% | -75* | 10%
Cc1cc(C(=O)O)cc(S(=O)(=O)NNC(=O)c2cccs2)c1C | -1 | 1 | 15% | / | 8%
O=C(/C=C/Sc1ccc(C(F)(F)F)cn1)c1ccccc1 | 36 | 22* | -13% | 51 | ?
O=C(O)CN(c1ccc2c(c1)OCCO2)S(=O)(=O)c1ccccc1 | -5 | -2 | / | -69* | 12%
CCOC(=O)N1CCN(C(=O)c2ccc(OC)c(S(=O)(=O)N3CCOCC3)c2)CC1 | -7 | -1 | 12% | -2 | 0%
SMILES | Shiga inhibitor | CHX counter | Pf growth 96h | HCMV inh | Pf growth 48h
Cc1cccc(C(=O)n2nc(C)c(S(=O)(=O)N3CCOCC3)c2C)c1 | / | / | / | -9 | /
COC(=O)CN1C(C(=O)c2ccccc2)=C(OC(=O)c2ccccc2)c2ccccc2S1(=O)=O | / | / | / | -1 | /
Cc1nc(SCC(=O)Nc2ccc(OCc3ccccc3)cc2)n[nH]1 | 58* | 24* | 32% | 1 | 16%
c1ccc(COc2ccc(-c3cc4nc(NCc5ccc6c(c5)OCO6)ccn4n3)cc2)cc1 | / | / | / | -64* | /
Cc1cc(NC(=O)c2ccc(C)s2)n(-c2nc3ccccc3[nH]2)n1 | 33* | 11 | ? | -74* | -108%
O=C1c2cccc(NCCCNCCO)c2C(=O)c2cccc(NCCCNCCO)c21 | / | / | / | -98* | /
Cc1ccc(SCCc2cc[n+](CC(=O)c3ccccc3)cc2)cc1 | 125* | 51* | ? | 25 | 75%
CC(C)(C)c1ccc(/C=C/C(=O)Nc2ccncc2)cc1 | 67* | 53* | 5% | 7 | 8%
Cc1cc(NC(=O)CCCC(=O)Nc2ccc(F)cc2)no1 | -6 | 1 | 8.3µM* | 34 | 11%
COc1ccc(C=C(C#N)c2ccc(OC)cc2)cc1 | / | / | / | -16 | /
CCOc1ccccc1NC(=O)c1nc(S(=O)(=O)Cc2cccc(C)c2)ncc1Cl | -13 | 0 | -28% | -113* | 25%
CC(C)(C)c1ccc(-n2ncc3c2CCCC3NC(=O)CN2CCCCC2=O)cc1 (stereo not given) | 13 | 1 | 15% | ? | 8%
CCN(CC)C(=O)C1CC(c2ccc(OC)cc2)=NO1 (stereo not given) | 82* | 40* | 111% | 68 | 77%
COc1ccc2[nH]c3c(c2c1)CCN1C(=O)N([C@@H](C)C(=O)NCc2ccc(F)cc2)C(=O)[C@]31C | -2 | -2 | ? | 5 | ?
CC(C)(C)c1ccc(NC(=O)COC(=O)CCN2C(=O)c3cccc([N+](=O)[O-])c3C2=O)cc1 | 7 | 18* | 0% | 34 | 33%
COC(=O)c1ccc(-n2nnnc2SCC(=O)Nc2ccccc2OC)cc1 | 37 | -2 | / | -7 | 10%
CN1/C(=C\C=C2/C(=O)Oc3ccccc3C2=O)C(C)(C)c2ccccc21 | 40* | 39* | ? | -17 | 12µM*
Cn1/c(=N/N=C/c2ccc(N3CCOCC3)cc2)sc2ccccc21 | 71* | 37* | 85% | 29 | 41%
Cc1cc(=O)[nH]c(SCC(=O)N2CCCC(C)C2)n1 (stereo not given) | -7 | 7 | 20% | -7 | 19%
Cc1ccccc1C1=NC(C)(CC(=O)Nc2ccc(F)cc2F)ON1C (stereo not given) | / | / | / | -3 | /
Cc1cc(C)nc(-n2nc(C)cc2NC(=O)COC(=O)CCC(=O)c2cccs2)n1 | 18 | 5 | ? | 24 | /
CCN(CCn1cccn1)C(=O)c1cc(COc2ccc(F)cc2Cl)on1 | 32 | 11 | ? | -4 | 5%
COc1cccc2cc(/C(=N/O)c3ccccc3)oc12 | 33 | 26* | 58% | -21 | 72%
COc1ccc(NC(=O)N2CCCCC2)cc1 | 29 | 26* | -23% | 80 | 36%
Cc1cccc(C)c1-c1ccc(CN2C(CC(C)C)C(=O)N(Cc3cn(CC4CCCCC4)nn3)CCS2(=O)=O)cc1 (stereo not given) | / | / | / | -100* | /
COc1ccc(NC(=O)N2CCN(c3ccc([N+](=O)[O-])cc3)CC2)cc1OC | 17 | 0 | ? | -34 | 16%[5.75 µM]
Cc1cccc2c1N(Cc1ccccc1OCCC(C)C)C(=O)C2=O | / | / | / | -93* | /
COC(=O)c1ccc2c(CCO)c[nH]c2c1 | 37* | 25* | 31% | -31 | 141%
Cc1c(O)c2c(=O)n(-c3ccccc3)c(-c3ccccc3)cc2oc1=O | -8 | -2 | ? | 31 | -9%
COc1cccc(CNC(=O)[C@@H]2CCCN2C(=O)[C@H]2CCCCN2)c1 | / | / | / | 25 | /
